In the supplement of paper PMC11732987, “Enantioselective OTUD7B fragment discovery through chemoproteomics screening and high-throughput optimisation” (Communications Chemistry, 2025):

How the values were obtained:
Test in all cases: log2 ratio of Biotin-Ahx-Ub-VS probe labelling (fragment/DMSO); higher = less target engagement (more negative = stronger competition), active = hit call of the paper (q ≤ 0.05, log2 ratio ≤ -1)
Conditions in all cases: compound concentration: 200 uM; treatment time: 3 h
USP9X = USP9X (UniProt Q93008)
Summary of the method: (§1)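 HEK293T lysate in Tris/CHAPS/IGEPAL buffer with protease inhibitors (495 µg per sample) was given fragment at 200 µM or vehicle for 3 h, in triplicate. It then received Biotin-Ahx-Ub-VS at 0.5 µM final for 1 h. Labelled DUBs were NeutrAvidin-enriched, digested with LysC and trypsin, and run by diaPASEF LC-MS/MS. Values are average log2 fragment/vehicle ratios by unpaired t-test on global-median-normalised Spectronaut quantities of proteins with ≥2 unique peptides.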

UniProt O00487 = biological target: UniProt O00487
Summary of the method: as §1

UniProt O00507 = biological target: UniProt O00507
Summary of the method: as §1

UniProt P51784 = biological target: UniProt P51784
Summary of the method: as §1

UniProt Q5T2D3 = biological target: T1, UniProt Q5T2D3
T1 sequence (whole entry): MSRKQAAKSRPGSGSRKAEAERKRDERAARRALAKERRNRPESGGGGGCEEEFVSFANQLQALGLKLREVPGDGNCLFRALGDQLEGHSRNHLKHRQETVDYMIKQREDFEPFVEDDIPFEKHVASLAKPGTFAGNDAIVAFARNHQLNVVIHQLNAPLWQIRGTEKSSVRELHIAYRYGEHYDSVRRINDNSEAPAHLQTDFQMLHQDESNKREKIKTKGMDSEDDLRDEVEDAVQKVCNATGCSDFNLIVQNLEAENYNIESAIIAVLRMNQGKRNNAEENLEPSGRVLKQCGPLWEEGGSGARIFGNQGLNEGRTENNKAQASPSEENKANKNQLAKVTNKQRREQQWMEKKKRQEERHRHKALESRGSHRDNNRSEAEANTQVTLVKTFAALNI
Summary of the method: as §1

UniProt Q8TE49 = biological target: T2, UniProt Q8TE49
T2 sequence (whole entry): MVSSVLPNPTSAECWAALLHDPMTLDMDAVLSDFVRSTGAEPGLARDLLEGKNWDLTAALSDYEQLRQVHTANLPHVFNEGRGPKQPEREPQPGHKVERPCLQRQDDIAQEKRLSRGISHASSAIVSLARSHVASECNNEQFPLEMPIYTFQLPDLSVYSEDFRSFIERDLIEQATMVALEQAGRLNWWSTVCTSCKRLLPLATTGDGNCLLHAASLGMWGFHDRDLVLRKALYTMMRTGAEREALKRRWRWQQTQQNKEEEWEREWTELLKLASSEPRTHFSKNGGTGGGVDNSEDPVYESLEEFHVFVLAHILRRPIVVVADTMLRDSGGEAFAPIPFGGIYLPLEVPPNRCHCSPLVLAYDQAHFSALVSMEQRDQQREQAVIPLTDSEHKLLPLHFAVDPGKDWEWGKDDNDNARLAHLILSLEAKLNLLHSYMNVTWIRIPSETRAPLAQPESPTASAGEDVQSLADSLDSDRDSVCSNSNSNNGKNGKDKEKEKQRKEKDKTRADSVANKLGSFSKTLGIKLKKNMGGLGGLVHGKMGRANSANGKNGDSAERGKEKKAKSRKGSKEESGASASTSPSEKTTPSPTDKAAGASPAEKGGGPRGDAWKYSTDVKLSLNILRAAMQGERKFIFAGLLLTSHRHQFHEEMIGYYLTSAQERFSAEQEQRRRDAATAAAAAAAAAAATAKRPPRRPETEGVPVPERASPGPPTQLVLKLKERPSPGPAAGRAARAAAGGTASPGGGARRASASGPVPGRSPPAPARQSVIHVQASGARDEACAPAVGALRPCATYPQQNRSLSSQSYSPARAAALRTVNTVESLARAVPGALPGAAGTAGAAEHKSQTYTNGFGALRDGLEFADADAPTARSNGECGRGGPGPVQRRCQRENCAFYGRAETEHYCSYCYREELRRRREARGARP
Summary of the method: as §1

UniProt Q9P2H5 = biological target: T3, UniProt Q9P2H5
T3 sequence (whole entry): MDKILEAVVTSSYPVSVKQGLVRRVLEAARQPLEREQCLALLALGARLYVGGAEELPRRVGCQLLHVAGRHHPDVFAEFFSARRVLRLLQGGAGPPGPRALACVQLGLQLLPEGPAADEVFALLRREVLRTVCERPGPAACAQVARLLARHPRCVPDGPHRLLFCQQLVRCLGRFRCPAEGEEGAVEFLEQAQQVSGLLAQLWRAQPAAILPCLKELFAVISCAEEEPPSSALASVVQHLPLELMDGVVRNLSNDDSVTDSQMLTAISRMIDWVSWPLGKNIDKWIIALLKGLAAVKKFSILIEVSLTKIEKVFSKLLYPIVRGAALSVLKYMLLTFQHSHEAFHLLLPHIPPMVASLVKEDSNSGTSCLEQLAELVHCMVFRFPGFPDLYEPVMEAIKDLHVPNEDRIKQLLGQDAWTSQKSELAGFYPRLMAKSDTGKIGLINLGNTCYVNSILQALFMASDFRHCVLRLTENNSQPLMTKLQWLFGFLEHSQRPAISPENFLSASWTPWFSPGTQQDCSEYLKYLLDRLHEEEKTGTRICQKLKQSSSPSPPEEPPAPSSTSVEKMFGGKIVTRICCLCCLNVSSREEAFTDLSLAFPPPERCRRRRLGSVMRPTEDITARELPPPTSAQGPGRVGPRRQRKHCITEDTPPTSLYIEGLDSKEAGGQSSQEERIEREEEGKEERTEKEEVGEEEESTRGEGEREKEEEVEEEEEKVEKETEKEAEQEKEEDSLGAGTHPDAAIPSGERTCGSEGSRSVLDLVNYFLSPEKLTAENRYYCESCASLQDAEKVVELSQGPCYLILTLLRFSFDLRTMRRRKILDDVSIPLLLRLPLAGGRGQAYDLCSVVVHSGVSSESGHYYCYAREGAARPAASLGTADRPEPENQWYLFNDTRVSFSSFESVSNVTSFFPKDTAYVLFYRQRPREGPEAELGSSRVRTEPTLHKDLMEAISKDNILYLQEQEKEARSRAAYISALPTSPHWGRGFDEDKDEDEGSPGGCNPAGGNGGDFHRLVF
Summary of the method: as §1

UniProt Q9UGI0 = biological target: T4, UniProt Q9UGI0
T4 sequence (whole entry): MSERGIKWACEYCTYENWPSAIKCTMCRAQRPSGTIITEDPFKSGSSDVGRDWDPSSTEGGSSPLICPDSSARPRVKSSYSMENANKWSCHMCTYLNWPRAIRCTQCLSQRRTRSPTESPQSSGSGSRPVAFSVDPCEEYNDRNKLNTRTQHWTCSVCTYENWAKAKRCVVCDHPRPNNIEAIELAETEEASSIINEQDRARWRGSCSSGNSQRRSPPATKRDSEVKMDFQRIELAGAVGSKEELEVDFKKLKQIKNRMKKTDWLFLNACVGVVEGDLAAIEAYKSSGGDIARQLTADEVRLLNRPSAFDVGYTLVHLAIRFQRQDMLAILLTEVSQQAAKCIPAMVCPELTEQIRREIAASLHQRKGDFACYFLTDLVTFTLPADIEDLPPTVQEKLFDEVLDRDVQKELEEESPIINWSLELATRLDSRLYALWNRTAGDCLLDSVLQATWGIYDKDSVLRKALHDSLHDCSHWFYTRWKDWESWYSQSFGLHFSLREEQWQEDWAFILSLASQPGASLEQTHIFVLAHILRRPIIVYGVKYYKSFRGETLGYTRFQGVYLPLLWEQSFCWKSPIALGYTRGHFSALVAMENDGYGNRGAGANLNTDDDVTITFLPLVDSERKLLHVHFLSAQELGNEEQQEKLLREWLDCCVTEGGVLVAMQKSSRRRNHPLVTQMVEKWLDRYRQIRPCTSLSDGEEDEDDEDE
Summary of the method: as §1

YOD1 = biological target: T5, YOD1 (UniProt Q5VVQ6)
T5 sequence (whole entry): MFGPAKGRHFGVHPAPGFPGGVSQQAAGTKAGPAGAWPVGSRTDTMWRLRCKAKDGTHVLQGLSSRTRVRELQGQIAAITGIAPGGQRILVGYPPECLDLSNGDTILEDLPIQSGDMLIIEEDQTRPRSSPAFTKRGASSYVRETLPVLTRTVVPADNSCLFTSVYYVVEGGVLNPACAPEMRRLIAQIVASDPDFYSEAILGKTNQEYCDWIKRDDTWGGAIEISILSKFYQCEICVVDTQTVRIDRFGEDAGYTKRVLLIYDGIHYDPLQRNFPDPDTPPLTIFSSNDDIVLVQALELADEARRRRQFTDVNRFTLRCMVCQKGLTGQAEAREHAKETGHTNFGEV
Summary of the method: as §1

Measured: log2 ratio of Biotin-Ahx-Ub-VS probe labelling

Sequence of UniProt P51784 (P51784 whole entry): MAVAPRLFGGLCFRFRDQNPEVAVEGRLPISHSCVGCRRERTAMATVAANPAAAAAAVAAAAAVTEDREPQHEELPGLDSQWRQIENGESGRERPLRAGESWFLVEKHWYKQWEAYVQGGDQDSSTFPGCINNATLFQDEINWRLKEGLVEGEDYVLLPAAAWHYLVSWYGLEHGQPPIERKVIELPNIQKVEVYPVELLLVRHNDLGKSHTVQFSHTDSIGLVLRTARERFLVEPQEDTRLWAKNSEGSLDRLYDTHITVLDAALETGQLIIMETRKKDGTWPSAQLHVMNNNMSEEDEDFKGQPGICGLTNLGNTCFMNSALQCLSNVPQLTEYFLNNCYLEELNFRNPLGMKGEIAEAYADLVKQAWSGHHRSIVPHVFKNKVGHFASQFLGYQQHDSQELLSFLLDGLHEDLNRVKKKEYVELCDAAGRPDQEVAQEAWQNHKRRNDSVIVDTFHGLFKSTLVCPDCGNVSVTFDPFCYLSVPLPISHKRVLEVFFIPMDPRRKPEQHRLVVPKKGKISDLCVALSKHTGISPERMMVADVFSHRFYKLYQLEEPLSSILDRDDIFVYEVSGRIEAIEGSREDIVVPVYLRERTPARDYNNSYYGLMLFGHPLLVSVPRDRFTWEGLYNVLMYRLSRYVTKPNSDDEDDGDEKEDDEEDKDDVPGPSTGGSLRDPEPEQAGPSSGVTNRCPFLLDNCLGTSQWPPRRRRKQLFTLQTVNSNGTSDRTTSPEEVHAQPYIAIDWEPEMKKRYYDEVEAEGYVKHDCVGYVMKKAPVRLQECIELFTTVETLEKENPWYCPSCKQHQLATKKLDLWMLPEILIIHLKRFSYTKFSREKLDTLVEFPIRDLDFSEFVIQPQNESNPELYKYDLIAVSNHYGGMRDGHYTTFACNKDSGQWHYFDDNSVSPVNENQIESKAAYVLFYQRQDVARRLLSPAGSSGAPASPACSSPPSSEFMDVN
Sequence of USP9X (Q93008 whole entry, the tested form may be a part): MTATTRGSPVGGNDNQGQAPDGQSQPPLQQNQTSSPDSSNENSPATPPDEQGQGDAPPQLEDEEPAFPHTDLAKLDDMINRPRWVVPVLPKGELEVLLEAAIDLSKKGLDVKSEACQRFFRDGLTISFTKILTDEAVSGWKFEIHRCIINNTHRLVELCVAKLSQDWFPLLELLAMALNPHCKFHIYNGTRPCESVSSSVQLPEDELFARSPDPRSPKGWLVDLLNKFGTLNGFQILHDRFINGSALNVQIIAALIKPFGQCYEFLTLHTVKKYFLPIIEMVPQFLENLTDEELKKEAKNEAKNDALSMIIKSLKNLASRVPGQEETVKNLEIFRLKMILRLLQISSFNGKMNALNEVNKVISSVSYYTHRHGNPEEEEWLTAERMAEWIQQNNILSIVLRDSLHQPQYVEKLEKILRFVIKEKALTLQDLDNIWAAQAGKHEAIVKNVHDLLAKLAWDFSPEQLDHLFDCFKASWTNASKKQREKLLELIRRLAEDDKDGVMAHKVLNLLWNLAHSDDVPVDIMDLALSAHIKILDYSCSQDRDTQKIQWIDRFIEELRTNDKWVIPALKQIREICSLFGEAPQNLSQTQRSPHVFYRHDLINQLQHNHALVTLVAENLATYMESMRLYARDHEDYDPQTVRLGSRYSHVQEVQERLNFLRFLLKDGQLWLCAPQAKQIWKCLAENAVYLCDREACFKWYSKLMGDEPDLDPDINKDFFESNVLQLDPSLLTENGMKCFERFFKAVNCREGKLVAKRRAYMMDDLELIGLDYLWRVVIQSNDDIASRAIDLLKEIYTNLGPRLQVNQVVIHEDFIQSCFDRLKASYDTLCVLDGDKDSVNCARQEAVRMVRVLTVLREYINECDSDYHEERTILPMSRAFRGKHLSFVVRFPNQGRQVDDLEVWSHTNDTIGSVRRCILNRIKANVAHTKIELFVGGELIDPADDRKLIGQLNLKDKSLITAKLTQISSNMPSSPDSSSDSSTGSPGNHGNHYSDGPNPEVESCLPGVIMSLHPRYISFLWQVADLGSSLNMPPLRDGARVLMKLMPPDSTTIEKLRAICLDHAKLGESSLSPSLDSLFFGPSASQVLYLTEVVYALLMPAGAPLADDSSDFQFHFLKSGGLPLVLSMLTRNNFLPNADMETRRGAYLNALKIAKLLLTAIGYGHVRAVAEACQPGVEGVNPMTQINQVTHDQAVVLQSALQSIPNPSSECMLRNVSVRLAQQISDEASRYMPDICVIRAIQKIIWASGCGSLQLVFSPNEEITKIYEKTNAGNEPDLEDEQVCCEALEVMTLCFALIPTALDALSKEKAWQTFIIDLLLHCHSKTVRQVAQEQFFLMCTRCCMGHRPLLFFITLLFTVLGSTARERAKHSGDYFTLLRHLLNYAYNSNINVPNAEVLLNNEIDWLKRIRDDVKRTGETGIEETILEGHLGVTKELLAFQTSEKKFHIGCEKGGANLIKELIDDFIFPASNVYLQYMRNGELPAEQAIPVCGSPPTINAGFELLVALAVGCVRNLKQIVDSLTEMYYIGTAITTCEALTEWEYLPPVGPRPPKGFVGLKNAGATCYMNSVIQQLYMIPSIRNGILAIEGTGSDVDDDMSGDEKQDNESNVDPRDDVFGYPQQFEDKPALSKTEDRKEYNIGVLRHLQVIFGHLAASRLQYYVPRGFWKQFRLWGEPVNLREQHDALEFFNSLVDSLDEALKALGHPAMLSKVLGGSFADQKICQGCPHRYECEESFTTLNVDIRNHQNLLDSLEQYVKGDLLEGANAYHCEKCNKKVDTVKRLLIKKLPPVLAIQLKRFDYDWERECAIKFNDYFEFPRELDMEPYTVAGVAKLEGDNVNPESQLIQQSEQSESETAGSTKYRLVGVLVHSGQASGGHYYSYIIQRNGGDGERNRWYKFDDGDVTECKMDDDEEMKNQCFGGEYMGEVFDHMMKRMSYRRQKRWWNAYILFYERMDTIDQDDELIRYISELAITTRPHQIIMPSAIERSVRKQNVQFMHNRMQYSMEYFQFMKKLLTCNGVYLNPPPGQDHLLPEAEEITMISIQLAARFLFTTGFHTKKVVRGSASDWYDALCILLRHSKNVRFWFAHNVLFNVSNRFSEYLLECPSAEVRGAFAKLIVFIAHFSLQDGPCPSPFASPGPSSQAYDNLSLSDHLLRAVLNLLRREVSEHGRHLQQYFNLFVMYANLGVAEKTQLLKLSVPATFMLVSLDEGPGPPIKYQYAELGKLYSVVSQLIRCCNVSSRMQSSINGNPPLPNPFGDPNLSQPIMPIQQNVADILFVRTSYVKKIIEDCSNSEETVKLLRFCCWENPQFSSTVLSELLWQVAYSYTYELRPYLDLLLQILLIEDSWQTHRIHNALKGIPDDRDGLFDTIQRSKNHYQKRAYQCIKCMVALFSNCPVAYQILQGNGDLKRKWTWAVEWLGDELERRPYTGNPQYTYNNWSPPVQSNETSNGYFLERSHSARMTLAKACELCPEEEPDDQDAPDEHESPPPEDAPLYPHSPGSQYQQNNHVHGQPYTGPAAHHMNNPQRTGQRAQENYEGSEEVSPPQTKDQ
Sequence of UniProt O00487 (O00487 whole entry): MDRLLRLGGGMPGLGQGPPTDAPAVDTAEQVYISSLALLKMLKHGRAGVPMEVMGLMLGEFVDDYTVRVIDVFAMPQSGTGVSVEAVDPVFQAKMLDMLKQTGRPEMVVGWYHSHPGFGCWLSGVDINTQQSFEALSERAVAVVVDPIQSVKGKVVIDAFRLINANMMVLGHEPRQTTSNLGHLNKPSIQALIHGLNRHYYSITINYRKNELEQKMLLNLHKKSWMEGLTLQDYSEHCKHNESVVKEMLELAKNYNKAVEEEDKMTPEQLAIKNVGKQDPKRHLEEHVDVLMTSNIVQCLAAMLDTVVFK

Cl.O=C(CCl)NC1(c2ncccn2)CCC1
inactive: USP9X 0.117 | UniProt O00487 0.0465 | UniProt O00507 -0.0196 | UniProt P51784 0.0134 | UniProt Q5T2D3 -0.0112 | UniProt Q8TE49 0.0256 | UniProt Q9P2H5 -0.0207 | UniProt Q9UGI0 -0.201 | YOD1 0.161
